Measurements taken from PubChem BioAssay (EPA / NIEHS).
Calls of active or inactive are those of the source. The calls were made as follows: active = hit-call score of the fitted dose curve at least 0.9, where 1 is the maximum; inactive = score below 0.9.

Tests used:
[1] = APR_HepG2_CellCycleArrest_24hr: Apredica 24-hour HepG2 Assay for Cell Cycle Arrest (AID 2282905); conditions: imaging, actives raise or lower the signal;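 also: cell cycle arrest scored as ratio of 2N to 4N nuclear DNA content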
In short: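 Compounds at 0.39–200 uM (0.5% DMSO) for 24 h, then fixed and Hoechst 33342 stained. Cell-cycle analysis of nuclear DNA content by high-content imaging, fitted bidirectionally versus DMSO.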

[2] = APR_HepG2_NuclearSize_24hr: Apredica 24-hour HepG2 Assay for Nuclear Size (AID 2282907); conditions: high-content imaging, actives raise or lower the signal
In short: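 HepG2 cells exposed 24 h to compounds at 0.39–200 uM (0.5% DMSO), fixed, Hoechst 33342 stained and imaged at 20x; nuclear diameter measured by automated image analysis, fitted bidirectionally against DMSO controls.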

[3] = APR_HepG2_CellLoss_24hr: Apredica 24-hour HepG2 Assay for Cell Loss (AID 2282908); conditions: high-content imaging
In short: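 HepG2 cells exposed 24 hr to 0.39–200 uM compound in duplicate at 0.5% v/v final DMSO. Cells fixed in 3.7% formaldehyde and Hoechst 33342-stained. Cell number came from nuclear imaging at 20x. Bidirectional fit versus DMSO.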

[4] = APR_HepG2_MicrotubuleCSK_24hr: Apredica 24-hour HepG2 Assay for Microtubule CSK Stabilty (AID 2282909); conditions: HepG2 microtubule cytoskeleton imaging, actives raise or lower the signal
In short: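 HepG2 cells were treated 24 hr with compound at 0.39–200 uM in duplicate (0.5% DMSO final), then fixed and permeabilized. Alpha-tubulin immunofluorescence was imaged by high-content microscopy, with bidirectional fitting against DMSO and taxol as positive control.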

[5] = APR_HepG2_MitoMembPot_24hr: Apredica 24-hour HepG2 Assay for Mitochondrial Membrane Potential (AID 2282911); conditions: imaging, actives raise or lower the signal
In short: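 Human hepatoma HepG2 cultures received ten compound concentrations up to 200 uM for 24 hr. Membrane-potential dye signal, captured by automated fluorescence microscopy, was scored for gain or loss against DMSO controls.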

[6] = APR_HepG2_MitoMass_24hr: Apredica 24-hour HepG2 Assay for Mitochondrial Mass (AID 2282912); conditions: high-content imaging, actives raise or lower the signal
In short: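 HepG2 cells exposed 24 hr to 0.39–200 uM compound, 0.5% v/v DMSO, in duplicate. Stained before fixation with 250 nM MitoTracker Red CMXRos for 30 min, then imaged at 20x with Hoechst nuclei. Fitted in both directions against DMSO.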

[7] = APR_HepG2_CellCycleArrest_72hr: Apredica 72-hour HepG2 Assay for Cell Cycle Arrest (AID 2282914); conditions: high-content imaging, actives raise or lower the signal
In short: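 Cell cycle arrest in HepG2 was scored from nuclear DNA content after 72 hr compound treatment (0.39–200 uM). Activity, either gain or loss, was fitted against the DMSO baseline.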

[8] = APR_HepG2_CellLoss_72hr: Apredica 72-hour HepG2 Assay for Cell Loss (AID 2282915); conditions: high-content imaging
In short: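 HepG2 cells exposed 72 h to compound at 0.39–200 uM (10 concentrations, duplicate) in 0.5% DMSO. Fixed with 3.7% formaldehyde and Hoechst 33342-stained. Imaged at 20x; nuclear count gives cell number, fitted bidirectionally versus DMSO.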

[9] = APR_HepG2_P-H2AX_72hr: Apredica 72-hour HepG2 Assay for H2AX Phosphorylation (AID 2282916); conditions: imaging, actives raise or lower the signal;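 also: phospho-histone H2A.x immunostain intensity per cell marking DNA damage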
In short: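 HepG2 cells treated 72 h at 0.39–200 uM, 0.5% DMSO final, duplicates. Formaldehyde-fixed, Triton-permeabilised, immunostained for phospho-H2A.x with Hoechst; fluorescence imaged at 20x, bidirectional fit versus DMSO.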

[10] = APR_HepG2_MitoticArrest_72hr: Apredica 72-hour HepG2 Assay for Mitotic Arrest (AID 2282918); conditions: high-content imaging, actives raise or lower the signal
In short: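 Mitotic arrest in HepG2 is scored from phospho-histone H3 staining after 72 hr dosing across 0.39–200 uM, with DMSO at 0.5% v/v. Nuclei are identified by Hoechst 33342 and fluorescence intensity is quantified per cell.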

[11] = APR_HepG2_MicrotubuleCSK_72hr: Apredica 72-hour HepG2 Assay for Microtubule CSK Stabilty (AID 2282919); conditions: HepG2 microtubule cytoskeleton, high-content imaging, actives raise or lower the signal
In short: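 HepG2 cells were exposed 72 hr to compound at 0.39–200 uM in duplicate (0.5% DMSO final), then fixed and permeabilized. Alpha-tubulin immunofluorescence was imaged by high-content microscopy, with bidirectional fitting against DMSO and taxol as positive control.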

[12] = APR_HepG2_P-H2AX_24hr: Apredica 24-hour HepG2 Assay for H2AX Phosphorylation (AID 2282920); conditions: high-content imaging, actives raise or lower the signal
In short: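 Signal comes from a FITC-labeled secondary detecting phospho-histone H2A.x in fixed HepG2 cells, quantified by automated imaging at 20x. Dosing ran 24 hr across 0.39–200 uM with 0.5% v/v DMSO.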

[13] = APR_HepG2_StressKinase_72hr: Apredica 72-hour HepG2 Assay for Stress Kinase (AID 2282921); conditions: HepG2 stress kinase (phospho-c-Jun) imaging, actives raise or lower the signal
In short: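 HepG2 cells treated 72 hr with 0.39–200 uM compound, 0.5% v/v DMSO, duplicate wells. After formaldehyde fixation and Triton permeabilization, stained with anti-phospho-c-Jun (1:500) and Cy3 secondary, imaged at 20x. Fitted in both directions against DMSO.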

[14] = APR_HepG2_StressKinase_24hr: Apredica 24-hour HepG2 Assay for Stress Kinase (AID 2282922); conditions: HepG2 stress kinase (phospho-c-Jun) imaging, actives raise or lower the signal
In short: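 HepG2 cells exposed 24 h to 0.39–200 uM compound in duplicate (0.5% v/v DMSO final). Cells fixed in 3.7% formaldehyde, permeabilized and immunostained for phospho-c-Jun; read by high-content fluorescence imaging, fitted bidirectionally against DMSO.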

[15] = APR_HepG2_MitoMass_72hr: Apredica 72-hour HepG2 Assay for Mitochondrial Mass (AID 2282924); conditions: high-content imaging, actives raise or lower the signal;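 also: MitoTracker Red CMXRos stain intensity per cell imaged as mitochondrial mass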
In short: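 HepG2 cells dosed 72 hr at 0.39–200 uM (0.5% DMSO), in duplicate. MitoTracker Red CMXRos 250 nM loaded 30 min before formaldehyde fixation; high-content fluorescence imaging, bidirectional fit versus DMSO.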

[16] = APR_HepG2_p53Act_24hr: Apredica 24-hour HepG2 Assay for p53 Activation (AID 2282913); conditions: high-content imaging, actives raise or lower the signal;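 also: p53 protein immunofluorescence averaged per cell in HepG2 with Hoechst nuclei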
In short: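 Automated fluorescence imaging quantifies p53 immunostaining in HepG2 cells after a 24 hr exposure (0.39–200 uM, duplicate, 0.5% DMSO). Nuclei are located by Hoechst 33342 staining.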

[17] = APR_HepG2_p53Act_72hr: Apredica 72-hour HepG2 Assay for p53 Activation (AID 2282923); conditions: high-content imaging, actives raise or lower the signal;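 also: average cellular p53 protein immunofluorescence intensity in HepG2 cells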
In short: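 HepG2 cells exposed 72 h to 0.39–200 uM in 0.5% DMSO, duplicates. Fixed, permeabilized cells immunostained for p53 (Cy5) with Hoechst; imaged at 20x, fluorescence analyzed bidirectionally against DMSO.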

[18] = APR_HepG2_MitoMembPot_72hr: Apredica 72-hour HepG2 Assay for Mitochondrial Membrane Potential (AID 2282917); conditions: imaging, actives raise or lower the signal
In short: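 HepG2 cells dosed 72 hr with compound at 0.39–200 uM in duplicate, 0.5% v/v DMSO final. Mitochondria stained with 250 nM MitoTracker Red CMXRos for 30 min before formaldehyde fixation, imaged by high-content fluorescence; bidirectional fit versus DMSO.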

Measured: AC50

CCOC1Oc2ccc(OS(C)(=O)=O)cc2C1(C)C (centres undefined)
inactive: [1] | [2] | [3] | [4] | [5] | [6] | [7] | [9] | [10] | [11] | [12] | [13] | [14] | [15]
active: [8] 46.1 µM

COc1nn(CSP(=S)(OC)OC)c(=O)s1
inactive: [1] | [2] | [3] | [4] | [5] | [6] | [16] | [7] | [8] | [9] | [10] | [11] | [12] | [13] | [14] | [17] | [15]

CCN(CC)C(=O)SCc1ccc(Cl)cc1
active: [5] 22.8 µM
inactive: [1] | [2] | [3] | [4] | [6] | [7] | [8] | [9] | [10] | [11] | [12] | [13] | [14] | [17] | [15]

COC(=O)c1ccccc1CS(=O)(=O)NC(=O)Nc1nc(OC)cc(OC)n1
inactive: [1] | [2] | [3] | [4] | [5] | [6] | [7] | [8] | [9] | [10] | [11] | [12] | [13] | [14] | [17] | [15]

CCOc1nc(NC)nc(NC(=O)NS(=O)(=O)c2ccccc2C(=O)OC)n1
inactive: [1] | [2] | [3] | [4] | [5] | [6] | [7] | [8] | [9] | [10] | [11] | [12] | [13] | [14] | [17] | [15]

C[C@H]1[C@H](c2ccc(Cl)cc2)SC(=O)N1C(=O)NC1CCCCC1
inactive: [1] | [2] | [3] | [4] | [5] | [6] | [7] | [9] | [10] | [12] | [13] | [14] | [17] | [15]
active: [8] 33.5 µM | [18] 100 µM | [11] 44.5 µM

COC(=O)c1ccccc1S(=O)(=O)NC(=O)N(C)c1nc(C)nc(OC)n1
inactive: [1] | [2] | [3] | [4] | [5] | [6] | [7] | [8] | [9] | [18] | [10] | [11] | [12] | [13] | [14] | [17] | [15]
